The list is not random: actives were taken first. Their share in the collection is about 4.6%.
tim23-1 inh: inhibits growth of tim23-1 mutant yeast | AID 463212 | 330,000 compounds, 1.3% hits | S. cerevisiae tim23-1 growth, BacTiter-Glo luminescence, 24 h | inhibition, % at 20 µM;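 active = growth inhibition of the mutant yeast at or above 50%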;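 also: temperature-sensitive mutant grown at 25 °C; plate controls were DMSO-treated mutant yeast for no effect and medium wells lacking yeast for full effect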
TIM10 inh: inhibits growth of TIM10 yeast strain | inhibition, % at 10 µM | 330,000 compounds, 1.4% hits | S. cerevisiae TIM10 strain growth, BacTiter-Glo luminescence, 24 h | AID 463195;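 active = inhibition of 40% or more at the single tested concentration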;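 also: wild-type TIM10 isogenic control strain grown at permissive 25 °C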
PfHsp90 set2: growth inhibition of yeast expressing Plasmodium Hsp90 | S. cerevisiae expressing PfHsp90, BacTiter-Glo ATP, 48 h; yeast lacking PDR1 and PDR3 efflux regulators | inhibition, % at 9.4 µM | 310,000 compounds, 0.32% hits | AID 504621;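 active = every replicate shows inhibition above about 80%, whatever the replicate mean, limit read from the data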;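 also: 0% = DMSO neutral controls and 100% = 20 µM radicicol positive controls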
NLRP3 yeast inh: inhibitors of NALP3 inflammasome in yeast; Yeast reconstituted NLRP3/ASC/caspase-1, beta-gal luminescence, 24 h; AID 2825; 330,000 compounds, 0.39% hits; inhibition, % at 10 µM;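 active = inhibition of 50% or more; inactive = inhibition below 50%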;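 also: plate controls were induced DMSO wells for no effect and uninduced yeast grown without galactose for full effect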
SKKanGAS inh: inhibitors of SKKanGAS S. pyogenes growth in kanamycin (SK-promoter or general growth effect); AID 1662; BacTiter-Glo, 6 h; inhibition, % at 7.5 µM; 300,000 compounds, 1.3% hits;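 active = mean replicate score, as percent of positive control median, at least 50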;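 also: strain carries kanamycin resistance gene driven by streptokinase promoter and grows in 40 µg/ml kanamycin; loss of luminescence reflects streptokinase promoter inhibition or plain growth inhibition; 0% = median of DMSO wells and 100% = positive control at its reference dose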
tim10-1 inh: inhibits growth of tim10-1 mutant yeast. 330,000 compounds, 2.2% hits. inhibition, % at 20 µM. S. cerevisiae tim10-1 ts strain growth, BacTiter-Glo, 24 h;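 active = inhibition of at least 40%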;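 also: mutant grown at 25 °C; 0% = DMSO wells with yeast and 100% = wells holding no yeast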
* hit, by the source's call; ? = inconclusive; . = not tested or not shown.

SMILES	tim23-1 inh	TIM10 inh	PfHsp90 set2	NLRP3 yeast inh	SKKanGAS inh	tim10-1 inh
Cc1ccc(-n2nc(C)cc2Nc2ncc(Cl)cc2Cl)cc1	30.5	13.9	-3.6	28.0	0.8	32.9
COc1ccc([C@H]2CC(=O)C=C(c3ccc4[nH]ccc4c3)C2)cc1OC	34.2	20.1	25.6	11.9	.	20.1
CCc1ccccc1Nc1nc(N)nc(COC(=O)c2c(C)noc2C)n1	29.1	5.1	.	-7.9	.	13.8
Cc1[nH]c(N=Nc2ccccc2)nc1N=Nc1ccccc1	39.5	8.5	103.9*	46.2	?	-4.2
O=C1C(Nc2ccccc2)=C/C(=N/S(=O)(=O)c2cccs2)c2ccccc21	.	.	-5.6	.	96.6*	.
CCCCC(=O)NC(=S)NNC(=O)c1ccc(OC)cc1	-24.6	9.9	6.9	27.9	86.0*	-10.4
COc1ccc(NC(=O)CSc2nc3nc(-c4cccs4)cc(C(F)(F)F)c3c(=O)[nH]2)c(OC)c1	13.7	9.4	-5.2	18.7	54.4*	16.2
Cc1ccc(S(=O)(=O)N(C(=O)c2ccncc2)c2ccc(OC(=O)c3ccncc3)cc2)cc1	22.8	-43.5	94.9*	12.0	6.8	-25.3
COc1cc(/C=C2\C(=N)N3N=C(N4CCOCC4)SC3=NC2=O)ccc1OC(=O)c1ccccc1	10.3	11.8	-17.1	2.8	2.4	8.7
CCOC(=O)c1c(NC(=S)NCCc2ccccc2)sc2c1CC(C(C)C)OC2 (configuration not stated)	-2.7	9.2	-6.3	10.2	101.3*	19.5
Cc1cccc(C)c1OCCCCc1c(C)n[nH]c1C	19.3	-55.7	-31.4	26.8	-8.3	26.3
CC(=O)c1ccc(N2CCC(c3cc(-c4ccc(Cl)cc4)n[nH]3)CC2)c([N+](=O)[O-])c1	19.5	37.8	-62.2	5.0	88.1*	32.9
CCOc1ccc(NC(=O)C(C)NC(=O)c2ccccc2Cl)cc1S(=O)(=O)N1CCCC1 (configuration not stated)	-1.2	7.1	7.0	8.1	.	0.9
O=C(O)C1CSC(c2ccccc2Cl)N1C(=O)c1ccc(Cl)cc1 (configuration not stated)	18.5	6.5	-39.7	13.2	-7.9	1.5
Cc1cccc(-c2nc(Nc3ccc(N4CCOCC4)cc3)c3ccccc3n2)c1	32.3	5.9	11.6	24.9	12.4	26.9
O=C(Nc1nc(N2C(=O)c3ccccc3C2=O)n(-c2ccccc2)n1)c1ccc(Cl)cc1	8.9	0.3	11.3	3.0	56.3*	10.1
N#Cc1ccc(COC(=O)C2CC(=O)N(CCc3ccccc3)C2)cc1 (configuration not stated)	30.0	16.3	21.0	-14.0	.	32.2
CCn1nc(C)c(CNC(=O)C2CCC(=O)N(CCc3ccc(OC)cc3)C2)c1C (configuration not stated)	6.4	2.7	10.3	2.2	-3.9	-8.2
Cc1cccc(C2(c3cccc(C)c3)CC2C(=O)Nc2ccc([N+](=O)[O-])cc2O)c1 (configuration not stated)	11.4	14.6	-2.7	16.2	72.4*	11.2
CCCCCCSc1ccc(-c2nc3ccccn3c2NCCCC)cc1	1.9	8.0	7.1	27.3	51.3*	19.7
COc1cccc(-c2nn(-c3ccccc3)cc2C(=O)Nc2nccs2)c1	25.0	30.0	-41.3	19.5	61.6*	31.4
Cc1cccc(CN2CCC(n3nccc3NC(=O)CCCc3ccccc3)CC2)n1	-8.7	6.1	-5.3	12.1	-1.9	0.7
COc1ccc(NS(=O)(=O)c2cccc(NC(=O)CCC(=O)c3ccc(Cl)cc3)c2)cc1	-1.3	-2.3	4.0	9.5	51.3*	10.9
COc1ccc(CNC(=O)C2CCN(S(=O)(=O)c3cccc4cccnc34)CC2)cc1	2.6	-1.4	37.2	-4.3	-5.4	-2.0
CCOc1cccc(-c2c(C(=O)N/N=C/c3ccc(Br)cc3)nnn2-c2nonc2N)c1	9.7	-2.5	-26.4	-0.1	14.8	16.1
SMILES	tim23-1 inh	TIM10 inh	PfHsp90 set2	NLRP3 yeast inh	SKKanGAS inh	tim10-1 inh
CCC(=O)Nc1cccc(-c2cnc3ccccc3n2)c1	-13.4	-1.9	-14.2	16.9	2.4	12.2
O=C(Cc1cccc(NC(=O)C2CCCN(C(=O)C3CCCC3)C2)c1)Nc1ccc(C(=O)N2CCOCC2)cc1 (configuration not stated)	.	.	-5.8	.	.	.
C/C(=N\N=C(/N)SC1CC(=O)N(c2ccc(Cl)c(Cl)c2)C1=O)c1cccs1 (configuration not stated)	23.8	21.6	3.1	8.6	97.6*	-0.8
O=C(CCc1ccccc1)NNC(=S)NC(=O)c1ccccc1	-7.2	13.1	-22.0	31.4	63.9*	-40.4
Cc1nn2c(COc3ccc(NC(=O)c4ccccc4)cc3)nnc2c2ccccc12	8.6	5.1	-14.3	-6.1	94.0*	10.8
COc1ccc(N(CC(=O)NCc2ccc(C)cc2)S(=O)(=O)c2c(C)[nH]c(=O)[nH]c2=O)cc1	7.2	7.5	-7.0	4.4	0.7	1.4
O=C(CSc1nnc(NC(=O)c2ccccc2[N+](=O)[O-])s1)NC1CCCC1	14.0	13.1	.	-3.9	51.5*	10.3
Oc1ccc(-c2nc3c4c(ncn3n2)-c2ccccc2CC42CCCC2)cc1	6.0	7.3	6.4	5.8	95.4*	11.7
Cn1c(CCC(=O)O)nc2cc(S(=O)(=O)N3CCCCC3)ccc21	-3.2	4.9	-12.4	3.4	.	-5.4
O=c1[nH]c(CSc2ncnc3sccc23)nc2ccccc12	9.0	-14.6	4.1	10.9	67.3*	-14.3
CN(C)Cc1nc2ccccc2c(=O)n1Cc1nc(-c2cc3ccccc3o2)cs1	25.8	8.7	23.7	14.2	74.0*	15.0
C/C(=N\N=C(/N)SC1CC(=O)N(c2ccccc2)C1=O)c1cccs1 (configuration not stated)	0.1	1.1	-9.7	16.8	2.3	6.6
CN1C(=O)/C(=N/OC(=O)c2ccccc2)c2ccccc21	-20.2	19.2	137.4*	6.6	5.3	-24.7
O=C(Nc1cccc(Cl)c1)Nc1csc([N+](=O)[O-])c1	32.0	18.1	37.5	46.8	51.1*	1.1
CC(=O)Nc1ccc(S(=O)(=O)NCCCc2ccccc2)cc1	2.5	-0.5	14.3	12.8	-9.7	4.7
COc1ccc(NS(=O)(=O)c2ccc(N3C(=O)CCC3=O)cc2)cc1	-4.5	-8.7	12.1	4.5	3.9	10.0
COC(=O)c1cc(NC(=O)c2cc(-c3ccc(Cl)cc3)oc2C(F)(F)F)ccc1N1CCOCC1	25.0	14.1	0.8	16.4	59.1*	18.0
CCN(CC)S(=O)(=O)c1ccc2c(c1)nc(CCC(=O)Nc1ccc3c(c1)OCO3)n2CC	6.9	4.6	-35.3	6.9	5.0	15.9
Cc1cccc(-c2nn(-c3ccccc3)cc2C(=O)N(C)CC(=O)Nc2ccc(N3CCOCC3)cc2)c1	2.2	-9.8	.	2.2	-2.7	-2.6
CCCC(=O)NC(=S)Nc1cccc(NC(=O)c2ccccc2)c1	7.6	18.6	-6.5	17.9	-10.3	4.6
CC(=C\c1ccccc1)/C=C1/SC(=S)N(CCCC(=O)O)C1=O	18.0	-0.8	-15.3	2.1	24.1	7.7
COc1ccc(C(=O)N/N=C/c2cc(Br)ccc2O)cc1OC	39.5	21.7	-9.5	-4.5	85.8*	-8.7

Screening data (PubChem)
